Measurements taken from PubChem BioAssay (NCI).
About 83,000 compounds went through this panel and 20% of them were active in at least one assay; those are over-represented in the sample as a whole.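 Interpretation: 100, growth as untreated; towards 0, rising growth inhibition; 0, no net growth; 0 to -100, cell death. Compounds scoring below 10 were considered active.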 Active and inactive are the calls of the source.

What was measured:
Assay in all cases: NCI-60 one-dose screen, 48 h (100 = growth as untreated, 0 = no growth, -100 = all killed)
Conditions in all cases: 10 µM unless noted
BT-549 breast = test system: BT-549 breast
MDA-MB-435 melanoma = test system: MDA-MB-435 melanoma
SW-620 colon = test system: SW-620 colon
MCF7 breast = test system: MCF7 breast
HCT-116 colon = test system: HCT-116 colon
HCC-2998 colon = test system: HCC-2998 colon
KM12 colon = test system: KM12 colon

Measured: growth

Cc1nn(-c2ccc(Cl)cc2)c2nc3c(nc12)C(=O)c1ccccc1-3
inactive: BT-549 breast 82% | MDA-MB-435 melanoma 67.5% | SW-620 colon 83.4% | MCF7 breast 49.1% | HCT-116 colon 39.9% | HCC-2998 colon 52.5% | KM12 colon 78.8%

CC(=O)Oc1ccc(C23c4ccccc4C2(OC(C)=O)c2cc(OC(C)=O)ccc23)cc1 (stereo unspecified)
inactive: BT-549 breast 106% | MDA-MB-435 melanoma 97.9% | SW-620 colon 80.3% | MCF7 breast 49.5% | HCT-116 colon 61.6% | HCC-2998 colon 59.2% | KM12 colon 46.2%

N#Cc1c(N)[nH]c(S)c1C#N
inactive: BT-549 breast 99.4% | MDA-MB-435 melanoma 98.4% | SW-620 colon 107% | MCF7 breast 92.1% | HCT-116 colon 97.9% | HCC-2998 colon 95.6% | KM12 colon 116%

O=C1c2ccccc2C(=O)c2c1cccc2-n1nnc2ccccc21
inactive: BT-549 breast 113% | MDA-MB-435 melanoma 121% | SW-620 colon 105% | MCF7 breast 112% | HCT-116 colon 86.5% | HCC-2998 colon 83.4% | KM12 colon 110%

COc1ccc2c(c1)nc(N)c1c3ccccc3cn21
inactive: BT-549 breast 88.4% | SW-620 colon 56.8% | MCF7 breast 44.8% | HCT-116 colon 59.1% | HCC-2998 colon 103% | KM12 colon 63%
active: MDA-MB-435 melanoma 2.56%

CN1C(=O)C(=Cc2cn(Cc3ccccc3)c3ccc(Br)cc23)C(=O)N(C)C1=O
inactive: BT-549 breast 102% | MDA-MB-435 melanoma 102% | SW-620 colon 108% | MCF7 breast 87% | HCT-116 colon 101% | HCC-2998 colon 107% | KM12 colon 102%

Cc1nn(-c2ccccc2)c2nc(Cl)c(/C=C/C(=O)c3ccccc3)c(-c3ccccc3)c12
inactive: BT-549 breast 87.9% | MDA-MB-435 melanoma 103% | SW-620 colon 112% | MCF7 breast 96.1% | HCT-116 colon 95.5% | HCC-2998 colon 103% | KM12 colon 106%

O=C(CN1CCCCC1)Sc1nnc2sc3ccccc3n12
inactive: BT-549 breast 104% | MDA-MB-435 melanoma 111% | SW-620 colon 101% | MCF7 breast 92.9% | HCT-116 colon 95.3% | HCC-2998 colon 116% | KM12 colon 104%

O=C(/C=C/c1cc2ccccc2[nH]c1=O)c1ccc(O)cc1
inactive: BT-549 breast 28% | MDA-MB-435 melanoma 34.3% | MCF7 breast 14.7% | HCT-116 colon 12.9% | HCC-2998 colon 93.1%
active: SW-620 colon -10.8% | KM12 colon -8.87%

CSc1nnc(C2=CC(=O)c3ccccc3C2=O)n1-c1ccccc1
inactive: BT-549 breast 92.9% | MDA-MB-435 melanoma 96.7% | SW-620 colon 92.1% | MCF7 breast 94.5% | HCT-116 colon 73.8% | HCC-2998 colon 85% | KM12 colon 61.5%

O=C(COC(=O)[C@H](C[Se][Se]C[C@H](NC(=O)c1ccc(Br)cc1F)C(=O)OCC(=O)c1ccc(F)cc1)NC(=O)c1ccc(Br)cc1F)c1ccc(F)cc1
active: BT-549 breast -93% | MDA-MB-435 melanoma -42.1% | SW-620 colon -95% | MCF7 breast -58.4% | HCT-116 colon -72.4% | HCC-2998 colon -68.9% | KM12 colon -99.1%

CC[C@]1(O)CC2CN(CCc3c([nH]c4ccccc34)[C@@](C(=O)OC)(c3cc4c(cc3OC)N(C)[C@H]3[C@@](O)(C(=O)OC)[C@H](OC(C)=O)[C@]5(CC)C=CCN6CC[C@]43[C@@H]65)C2)C1 (stereo partly specified)
active: MDA-MB-435 melanoma -17.8% | MCF7 breast 8.22% | HCT-116 colon 1.69% | HCC-2998 colon -23.4% | KM12 colon -7.67%
inactive: BT-549 breast 34.2% | SW-620 colon 21.6%

Clc1ccc(-n2cnc3c(Cl)ncnc32)cc1Cl
active: HCC-2998 colon -75%
inactive: BT-549 breast 90.3% | MDA-MB-435 melanoma 99.3% | SW-620 colon 78.6% | MCF7 breast 89.8% | HCT-116 colon 61.1% | KM12 colon 95%

Cc1cccc(Cl)c1NC(=O)c1ccc2nc(NC(=O)NC3CC(C)(C)NC(C)(C)C3)sc2c1
inactive: BT-549 breast 95% | MDA-MB-435 melanoma 90% | SW-620 colon 110% | MCF7 breast 86.5% | HCT-116 colon 89.1% | HCC-2998 colon 96.5% | KM12 colon 110%

CC1SC(c2c(Cl)cccc2Cl)N(NC(=O)c2[nH]c3ccc(F)cc3c2-c2ccccc2)C1=O (stereo unspecified)
active: HCT-116 colon -43.8%
inactive: BT-549 breast 75.7% | MDA-MB-435 melanoma 61.9% | SW-620 colon 17% | MCF7 breast 42.3% | HCC-2998 colon 11.2% | KM12 colon 46.4%

COc1ncc(-c2ccc3nccc(C#CCN4CCN(S(C)(=O)=O)CC4)c3c2)cc1NS(=O)(=O)c1ccc(F)cc1F
active: BT-549 breast -17.6% | MDA-MB-435 melanoma -23% | SW-620 colon 0.433% | MCF7 breast 6.88% | HCT-116 colon -10.4% | HCC-2998 colon -37% | KM12 colon -57.2%

CCC(C)CC(CC)NCCN1CCN(C(CC)CC(C)CC)C1=S (stereo unspecified)
active: MCF7 breast -60.9% | HCC-2998 colon -45.6%
inactive: BT-549 breast 78.6% | MDA-MB-435 melanoma 26.8% | SW-620 colon 29.1% | HCT-116 colon 16.4% | KM12 colon 24.4%

O=c1ccn(C2OC(CO)C(O)C2F)c(=O)[nH]1 (stereo unspecified)
inactive: BT-549 breast 115% | MDA-MB-435 melanoma 107% | SW-620 colon 102% | MCF7 breast 104% | HCT-116 colon 108% | HCC-2998 colon 97.8% | KM12 colon 111%
